# Results from PubChem BioAssay (NCI).
# About 79,000 compounds went through this panel and 15% of them were active in at least one assay; those are over-represented in the sample as a whole. Active and inactive are the calls of the source. Cut-off read from the data, not from the text of the source: active = growth inhibition above about 70%; inactive = the rest.
# Experiment: NCI Yeast Anticancer Drug Screen. Data for the rad50 strain (AID 155);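 note: 0% = growth of vehicle-only cultures of the same strain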
# Conditions: S. cerevisiae rad50 strain growth inhibition; at 50.0 µM; active compounds read high
# Procedure, shortened: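 Genetically altered yeast (DNA repair pathway); compound treatment; growth inhibition vs vehicle ctrl.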
row,SMILES,growth inhibition
1,C/C=C(/C)N(C(C)=O)N(C(C)=O)c1ccc([N+](=O)[O-])cc1[N+](=O)[O-],5.75% (inactive)
2,OCc1ccccc1OC1OC(CO)C(O)C(O)C1O (stereo not given),18.5% (inactive)
3,Cc1ccc(NC(=S)N(C)C)cc1C,-2.7% (inactive)
4,O=C1NC(=O)C(c2ccccc2)(C2CCC2)N1 (stereo not given),-6.95% (inactive)
5,COc1ccc(-c2cc(=O)c3c(ccc4ccccc43)o2)cc1,21.6% (inactive)
6,CC1CCN(c2ccc([N+](=O)[O-])cc2)CC1,-17.6% (inactive)
7,N#CCCOc1ccccc1,-1.3% (inactive)
8,OCC1OC(Nc2ccccc2O)C(O)C(O)C1O (stereo not given),41.5% (inactive)
9,O=C1c2ccccc2-c2c1c1ccccc1c(=O)n2-c1cccnc1,63.5% (inactive)
10,CCn1c2[n+](c3ccccc31)CCC2,-28.6% (inactive)
11,C/C(O)=C/c1nc2sc(C)c(C)c2c(=O)s1,14.4% (inactive)
12,CCOc1ccc(/C=C(/C#N)C(N)=O)cc1,9.7% (inactive)
13,Clc1ccc(C2NN=C3c4ccccc4OCC32)cc1 (stereo not given),-7.85% (inactive)
14,Cc1nnc(SCC2=C(C(=O)O)N3C(=O)C(NC(=O)Cn4cnnn4)C3SC2)s1 (stereo not given),41.8% (inactive)
15,O=C(N/N=C/c1ccc2c(c1)CCC2)c1cc2ccccc2cc1O,2.55% (inactive)
16,COc1cccc(/C=C/C(=O)c2ccc(Cl)cc2)c1OC,27% (inactive)
17,COc1cc([C@H]2OC[C@@H]3C(c4cc(OC)c5c(c4)OCO5)OC[C@H]23)cc(OC)c1OC (stereo not given in full),-8.65% (inactive)
18,CCOC(=O)CC(=O)c1ccc(C)cc1,-13.6% (inactive)
19,C=CCn1c2c(c3ccccc3c1=O)C(=O)c1ccccc1-2,43.9% (inactive)
20,Nc1ccccc1SC1CC(=O)N(c2cccc3ccccc23)C1=O (stereo not given),-19.6% (inactive)

row,SMILES,growth inhibition
1,NNc1[nH]c(=S)[nH]c1C(N)=O,-29.6% (inactive)
2,COC(=O)/C(=N\NC(=S)NN)C(C(=O)OC)C(=O)C(=O)Nc1cccc(C(F)(F)F)c1 (stereo not given),0.3% (inactive)
3,C[C@]12CC[C@@H]3c4ccc(OS(N)(=O)=O)cc4CC[C@H]3[C@@H]1CCC2=O,2.35% (inactive)
4,O=C(Cc1nc2ccccc2[nH]c1=O)N/N=C/c1ccc2c(c1)CCC2,-30.2% (inactive)
5,C(=N\N=C\c1c[nH]c2ccccc12)/c1c[nH]c2ccccc12,-21.6% (inactive)
6,COc1ccc(-c2coc3ccc4ccccc4c3c2=O)cc1OC,16% (inactive)
7,CCOc1ccc(/C=N/NS(=O)(=O)c2ccc(C)cc2)cc1,-3.6% (inactive)
8,CC(C)CCCC(C)[C@H]1CC[C@H]2[C@@H]3CC[C@H]4C[C@@H](CCC=C(c5cc(Cl)c(O)c(C(=O)O)c5)c5cc(Cl)c(O)c(C(=O)O)c5)CC[C@]4(C)[C@H]3CC[C@]12C (stereo not given in full) (tested in a mixture with another compound),0.95% (inactive)
9,Cc1cccc(NNC(=S)Nc2ccccc2)c1,18.1% (inactive)
10,O=C1Nc2ccccc2CCc2ccccc21,-18.1% (inactive)
11,c1coc(-c2nc(N=C3N=c4ccccc4=N3)[nH]c2-c2ccco2)c1,16.6% (inactive)
12,Cc1cc(Cl)ccc1NCN1C(=O)c2ccccc2C1=O,-6.8% (inactive)
13,COc1ccc(-c2cc(=O)c3c(O)cc(C)cc3o2)cc1OC,-23.9% (inactive)
14,CC1=NN(c2ccccc2)C(=O)/C1=C\c1ccc(N(CCC#N)CCC#N)cc1,6.85% (inactive)
15,CC(=O)Nc1ccc(/C=C/C(=O)c2ccc(Cl)cc2)cc1,18.2% (inactive)
16,COc1cc(/C=N\NC(=O)OC(C)(C)C)cc(OC)c1OC,6.25% (inactive)
17,CCOc1ccc(Br)cc1/C=C1\N=C(c2ccccc2)OC1=O,-2.25% (inactive)
18,CCCCN1CCNCC1,10.1% (inactive)
19,C=C1C(=O)O[C@@H]2C[C@@]3(C)CC(=O)C=C(C)[C@@H]3C[C@H]12,12.6% (inactive)
20,COc1cc(-c2nc(SC)nc3c2CCc2ccccc2-3)cc(OC)c1OC,-6% (inactive)
